# Laboratory results: article PMC11062922 (Nature Chemical Biology, 2023)
# Read-outs that look alike come from different tables or passages of the source.
# Columns and labels:
# Conditions in all cases: read-out: apparent Kd, n = 1
# TBK1 = system: TBK1
# TGFBR1 = system: TGFBR1
# TNK1 = system: TNK1
# [1] = compound concentrations:100 nM and 1000 nM (sheet 'Lestaurtinib' of Supplementary Table 1),run:Lestaurtinib_02473_R3,Plate:MR010
# [2] = compound concentrations:100 nM and 1000 nM (sheet 'Lestaurtinib' of Supplementary Table 1),run:Lestaurtinib_02487_R2,Plate:MR012
# [3] = compound concentrations:100 nM and 1000 nM (sheet 'Lestaurtinib' of Supplementary Table 1),run:Lestaurtinib_02496_R2,Plate:MR013
# [4] = compound concentrations:100 nM and 1000 nM (sheet 'Lestaurtinib' of Supplementary Table 1),run:Lestaurtinib_02566_R1,Plate:MR014
# [5] = compound concentrations:100 nM and 1000 nM (sheet 'Lestaurtinib' of Supplementary Table 1),run:Lestaurtinib_02566_R2,Plate:MR014
# [6] = compound concentrations:100 nM and 1000 nM (sheet 'Lestaurtinib' of Supplementary Table 1),run:Lestaurtinib_02584_R3,Plate:MR017
# [7] = compound concentrations:100 nM and 1000 nM (sheet 'Lestaurtinib' of Supplementary Table 1),run:Lestaurtinib_02606_R1,Plate:MR019
# [8] = compound concentrations:100 nM and 1000 nM (sheet 'Lestaurtinib' of Supplementary Table 1),run:Lestaurtinib_02741_R3,Plate:MR023
# [9] = compound concentrations:100 nM and 1000 nM (sheet 'Lestaurtinib' of Supplementary Table 1),run:Lestaurtinib_02752_R2,Plate:MR025
# [10] = compound concentrations:100 nM and 1000 nM (sheet 'Lestaurtinib' of Supplementary Table 1),run:Lestaurtinib_02765_R2,Plate:MR026
# [11] = compound concentrations:100 nM and 1000 nM (sheet 'Lestaurtinib' of Supplementary Table 1),run:Lestaurtinib_02766_R1,Plate:MR027
# [12] = compound concentrations:100 nM and 1000 nM (sheet 'Lestaurtinib' of Supplementary Table 1),run:Lestaurtinib_02766_R3,Plate:MR027
# [13] = compound concentrations:100 nM and 1000 nM (sheet 'Lestaurtinib' of Supplementary Table 1),run:Lestaurtinib_02802_R1,Plate:MR029
# [14] = compound concentrations:100 nM and 1000 nM (sheet 'Lestaurtinib' of Supplementary Table 1),run:Lestaurtinib_02339_R2,Plate:MR001
# [15] = compound concentrations:100 nM and 1000 nM (sheet 'Lestaurtinib' of Supplementary Table 1),run:Lestaurtinib_02339_R3,Plate:MR001
# [16] = compound concentrations:100 nM and 1000 nM (sheet 'Lestaurtinib' of Supplementary Table 1),run:Lestaurtinib_02364_R3,Plate:MR002
# [17] = compound concentrations:100 nM and 1000 nM (sheet 'Lestaurtinib' of Supplementary Table 1),run:Lestaurtinib_02367_R2,Plate:MR003
# [18] = compound concentrations:100 nM and 1000 nM (sheet 'Lestaurtinib' of Supplementary Table 1),run:Lestaurtinib_02437_R3,Plate:MR007
# [19] = compound concentrations:100 nM and 1000 nM (sheet 'Lestaurtinib' of Supplementary Table 1),run:Lestaurtinib_02438_R2,Plate:MR008
substance,measurement,setting,value
Lestaurtinib,potency estimated from few doses,"TBK1; compound concentrations:100 nM and 1000 nM (sheet 'Lestaurtinib' of Supplementary Table 1),run:Lestaurtinib_02473_R2,Plate:MR010",1370 nM
same,potency estimated from few doses,TBK1; [1],851 nM
same,potency estimated from few doses,"TBK1; compound concentrations:100 nM and 1000 nM (sheet 'Lestaurtinib' of Supplementary Table 1),run:Lestaurtinib_02482_R1,Plate:MR011",1350 nM
same,potency estimated from few doses,"TBK1; compound concentrations:100 nM and 1000 nM (sheet 'Lestaurtinib' of Supplementary Table 1),run:Lestaurtinib_02482_R2,Plate:MR011",1320 nM
same,potency estimated from few doses,"TBK1; compound concentrations:100 nM and 1000 nM (sheet 'Lestaurtinib' of Supplementary Table 1),run:Lestaurtinib_02487_R1,Plate:MR012",950 nM
same,potency estimated from few doses,TBK1; [2],1510 nM
same,potency estimated from few doses,TBK1; [3],1240 nM
same,potency estimated from few doses,"TBK1; compound concentrations:100 nM and 1000 nM (sheet 'Lestaurtinib' of Supplementary Table 1),run:Lestaurtinib_02496_R3,Plate:MR013",1350 nM
same,potency estimated from few doses,TBK1; [4],854 nM
same,potency estimated from few doses,TBK1; [5],1410 nM
same,potency estimated from few doses,"TBK1; compound concentrations:100 nM and 1000 nM (sheet 'Lestaurtinib' of Supplementary Table 1),run:Lestaurtinib_02577_R1,Plate:MR016",807 nM
same,potency estimated from few doses,TBK1; [6],1410 nM
same,potency estimated from few doses,"TBK1; compound concentrations:100 nM and 1000 nM (sheet 'Lestaurtinib' of Supplementary Table 1),run:Lestaurtinib_02601_R1,Plate:MR018",1210 nM
same,potency estimated from few doses,"TBK1; compound concentrations:100 nM and 1000 nM (sheet 'Lestaurtinib' of Supplementary Table 1),run:Lestaurtinib_02601_R2,Plate:MR018",1760 nM
same,potency estimated from few doses,"TBK1; compound concentrations:100 nM and 1000 nM (sheet 'Lestaurtinib' of Supplementary Table 1),run:Lestaurtinib_02601_R3,Plate:MR018",1700 nM
same,potency estimated from few doses,TBK1; [7],1530 nM
same,potency estimated from few doses,"TBK1; compound concentrations:100 nM and 1000 nM (sheet 'Lestaurtinib' of Supplementary Table 1),run:Lestaurtinib_02624_R1,Plate:MR020",1910 nM
same,potency estimated from few doses,"TBK1; compound concentrations:100 nM and 1000 nM (sheet 'Lestaurtinib' of Supplementary Table 1),run:Lestaurtinib_02624_R2,Plate:MR020",1400 nM
same,potency estimated from few doses,"TBK1; compound concentrations:100 nM and 1000 nM (sheet 'Lestaurtinib' of Supplementary Table 1),run:Lestaurtinib_02624_R3,Plate:MR020",1460 nM
same,potency estimated from few doses,TBK1; [8],1510 nM
same,potency estimated from few doses,"TBK1; compound concentrations:100 nM and 1000 nM (sheet 'Lestaurtinib' of Supplementary Table 1),run:Lestaurtinib_02748_R2,Plate:MR024",1310 nM
same,potency estimated from few doses,TBK1; [9],837 nM
same,potency estimated from few doses,"TBK1; compound concentrations:100 nM and 1000 nM (sheet 'Lestaurtinib' of Supplementary Table 1),run:Lestaurtinib_02752_R3,Plate:MR025",961 nM
same,potency estimated from few doses,TBK1; [10],1300 nM
same,potency estimated from few doses,TBK1; [11],972 nM
same,potency estimated from few doses,TBK1; [12],1300 nM
same,potency estimated from few doses,"TBK1; compound concentrations:100 nM and 1000 nM (sheet 'Lestaurtinib' of Supplementary Table 1),run:Lestaurtinib_02768_R2,Plate:MR028",1930 nM
same,potency estimated from few doses,"TBK1; compound concentrations:100 nM and 1000 nM (sheet 'Lestaurtinib' of Supplementary Table 1),run:Lestaurtinib_02768_R3,Plate:MR028",1330 nM
same,potency estimated from few doses,"TBK1; compound concentrations:100 nM and 1000 nM (sheet 'Lestaurtinib' of Supplementary Table 1),run:Lestaurtinib_02795_R1,Plate:MR022",1800 nM
same,potency estimated from few doses,"TBK1; compound concentrations:100 nM and 1000 nM (sheet 'Lestaurtinib' of Supplementary Table 1),run:Lestaurtinib_02795_R2,Plate:MR022",1370 nM
same,potency estimated from few doses,"TBK1; compound concentrations:100 nM and 1000 nM (sheet 'Lestaurtinib' of Supplementary Table 1),run:Lestaurtinib_02795_R3,Plate:MR022",1700 nM
same,potency estimated from few doses,TBK1; [13],976 nM
same,potency estimated from few doses,"TBK1; compound concentrations:100 nM and 1000 nM (sheet 'Lestaurtinib' of Supplementary Table 1),run:Lestaurtinib_02802_R2,Plate:MR029",1300 nM
same,potency estimated from few doses,"TBK1; compound concentrations:100 nM and 1000 nM (sheet 'Lestaurtinib' of Supplementary Table 1),run:Lestaurtinib_03172_R2,Plate:MR031",1750 nM
same,potency estimated from few doses,"TBK1; compound concentrations:100 nM and 1000 nM (sheet 'Lestaurtinib' of Supplementary Table 1),run:Lestaurtinib_03260_R1,Plate:MR033",1460 nM
same,potency estimated from few doses,"TBK1; compound concentrations:100 nM and 1000 nM (sheet 'Lestaurtinib' of Supplementary Table 1),run:Lestaurtinib_03260_R2,Plate:MR033",1580 nM
same,potency estimated from few doses,"TBK1; compound concentrations:100 nM and 1000 nM (sheet 'Lestaurtinib' of Supplementary Table 1),run:Lestaurtinib_03260_R3,Plate:MR033",1240 nM
same,potency estimated from few doses,TGFBR1; [14],1530 nM
same,potency estimated from few doses,TGFBR1; [15],1420 nM
same,potency estimated from few doses,TGFBR1; [16],1630 nM
same,potency estimated from few doses,TGFBR1; [17],1900 nM
same,potency estimated from few doses,"TGFBR1; compound concentrations:100 nM and 1000 nM (sheet 'Lestaurtinib' of Supplementary Table 1),run:Lestaurtinib_02367_R3,Plate:MR003",2070 nM
same,potency estimated from few doses,"TGFBR1; compound concentrations:100 nM and 1000 nM (sheet 'Lestaurtinib' of Supplementary Table 1),run:Lestaurtinib_02381_R1,Plate:MR004",2080 nM
same,potency estimated from few doses,"TGFBR1; compound concentrations:100 nM and 1000 nM (sheet 'Lestaurtinib' of Supplementary Table 1),run:Lestaurtinib_02407_R1,Plate:MR005",2020 nM
same,potency estimated from few doses,"TGFBR1; compound concentrations:100 nM and 1000 nM (sheet 'Lestaurtinib' of Supplementary Table 1),run:Lestaurtinib_02422_R1,Plate:MR006",964 nM
same,potency estimated from few doses,"TGFBR1; compound concentrations:100 nM and 1000 nM (sheet 'Lestaurtinib' of Supplementary Table 1),run:Lestaurtinib_02437_R2,Plate:MR007",1790 nM
same,potency estimated from few doses,TGFBR1; [18],176 nM
same,potency estimated from few doses,TGFBR1; [19],1420 nM
same,potency estimated from few doses,"TGFBR1; compound concentrations:100 nM and 1000 nM (sheet 'Lestaurtinib' of Supplementary Table 1),run:Lestaurtinib_02438_R3,Plate:MR008",1580 nM
same,potency estimated from few doses,"TGFBR1; compound concentrations:100 nM and 1000 nM (sheet 'Lestaurtinib' of Supplementary Table 1),run:Lestaurtinib_02443_R3,Plate:MR009",1320 nM
same,potency estimated from few doses,TGFBR1; [1],1750 nM
same,potency estimated from few doses,"TGFBR1; compound concentrations:100 nM and 1000 nM (sheet 'Lestaurtinib' of Supplementary Table 1),run:Lestaurtinib_02482_R3,Plate:MR011",1760 nM
same,potency estimated from few doses,TGFBR1; [2],1400 nM
same,potency estimated from few doses,"TGFBR1; compound concentrations:100 nM and 1000 nM (sheet 'Lestaurtinib' of Supplementary Table 1),run:Lestaurtinib_02496_R1,Plate:MR013",1530 nM
same,potency estimated from few doses,TGFBR1; [3],1830 nM
same,potency estimated from few doses,TGFBR1; [4],827 nM
same,potency estimated from few doses,TGFBR1; [5],1310 nM
same,potency estimated from few doses,"TGFBR1; compound concentrations:100 nM and 1000 nM (sheet 'Lestaurtinib' of Supplementary Table 1),run:Lestaurtinib_02566_R3,Plate:MR014",1340 nM
same,potency estimated from few doses,"TGFBR1; compound concentrations:100 nM and 1000 nM (sheet 'Lestaurtinib' of Supplementary Table 1),run:Lestaurtinib_02577_R3,Plate:MR016",1820 nM
same,potency estimated from few doses,TGFBR1; [6],1580 nM
same,potency estimated from few doses,TGFBR1; [7],2210 nM
same,potency estimated from few doses,"TGFBR1; compound concentrations:100 nM and 1000 nM (sheet 'Lestaurtinib' of Supplementary Table 1),run:Lestaurtinib_02606_R2,Plate:MR019",2080 nM
same,potency estimated from few doses,TGFBR1; [8],1350 nM
same,potency estimated from few doses,"TGFBR1; compound concentrations:100 nM and 1000 nM (sheet 'Lestaurtinib' of Supplementary Table 1),run:Lestaurtinib_02748_R1,Plate:MR024",1420 nM
same,potency estimated from few doses,"TGFBR1; compound concentrations:100 nM and 1000 nM (sheet 'Lestaurtinib' of Supplementary Table 1),run:Lestaurtinib_02748_R3,Plate:MR024",1750 nM
same,potency estimated from few doses,TGFBR1; [9],1600 nM
same,potency estimated from few doses,TGFBR1; [10],2020 nM
same,potency estimated from few doses,TGFBR1; [11],1360 nM
same,potency estimated from few doses,TGFBR1; [12],1570 nM
same,potency estimated from few doses,TGFBR1; [13],1540 nM
same,potency estimated from few doses,"TGFBR1; compound concentrations:100 nM and 1000 nM (sheet 'Lestaurtinib' of Supplementary Table 1),run:Lestaurtinib_02896_R3,Plate:MR030",950 nM
same,potency estimated from few doses,"TGFBR1; compound concentrations:100 nM and 1000 nM (sheet 'Lestaurtinib' of Supplementary Table 1),run:Lestaurtinib_03172_R1,Plate:MR031",1540 nM
same,potency estimated from few doses,"TGFBR1; compound concentrations:100 nM and 1000 nM (sheet 'Lestaurtinib' of Supplementary Table 1),run:Lestaurtinib_03172_R3,Plate:MR031",1580 nM
same,potency estimated from few doses,"TGFBR1; compound concentrations:100 nM and 1000 nM (sheet 'Lestaurtinib' of Supplementary Table 1),run:Lestaurtinib_03252_R1,Plate:MR032",1330 nM
same,potency estimated from few doses,"TGFBR1; compound concentrations:100 nM and 1000 nM (sheet 'Lestaurtinib' of Supplementary Table 1),run:Lestaurtinib_03252_R2,Plate:MR032",1590 nM
same,potency estimated from few doses,"TNK1; compound concentrations:100 nM and 1000 nM (sheet 'Lestaurtinib' of Supplementary Table 1),run:Lestaurtinib_02339_R1,Plate:MR001",220 nM
same,potency estimated from few doses,TNK1; [14],93.5 nM
same,potency estimated from few doses,TNK1; [15],256 nM
same,potency estimated from few doses,"TNK1; compound concentrations:100 nM and 1000 nM (sheet 'Lestaurtinib' of Supplementary Table 1),run:Lestaurtinib_02364_R2,Plate:MR002",213 nM
same,potency estimated from few doses,TNK1; [16],190 nM
same,potency estimated from few doses,"TNK1; compound concentrations:100 nM and 1000 nM (sheet 'Lestaurtinib' of Supplementary Table 1),run:Lestaurtinib_02367_R1,Plate:MR003",191 nM
same,potency estimated from few doses,TNK1; [17],208 nM
same,potency estimated from few doses,"TNK1; compound concentrations:100 nM and 1000 nM (sheet 'Lestaurtinib' of Supplementary Table 1),run:Lestaurtinib_02407_R3,Plate:MR005",213 nM
same,potency estimated from few doses,"TNK1; compound concentrations:100 nM and 1000 nM (sheet 'Lestaurtinib' of Supplementary Table 1),run:Lestaurtinib_02422_R3,Plate:MR006",75 nM
same,potency estimated from few doses,TNK1; [18],15.8 nM
same,potency estimated from few doses,TNK1; [19],65.4 nM
